# Reference: paper PMC7862700, “An all-to-all approach to the identification of sequence-specific readers for epigenetic DNA modifications on cytosine”
# Assays:
# Test in all cases: DAPPL (digital affinity profiling via proximity ligation, sequencing); 10 mM Tris-HCl pH 7.5, 50 mM NaCl, 1 mM DTT, 4% glycerol, room temperature, 30 min; GST-TFs on glutathione beads, 16-mer random dsDNA library, 0.1% formaldehyde crosslink after washing; high values mean tight binding
# [1] = target: T1, FLI1 (Homo sapiens, UniProt Q01543 1-452); settings: protein: recombinant; tags: N-terminal GST; dsDNA, one strand shown
# T1 sequence: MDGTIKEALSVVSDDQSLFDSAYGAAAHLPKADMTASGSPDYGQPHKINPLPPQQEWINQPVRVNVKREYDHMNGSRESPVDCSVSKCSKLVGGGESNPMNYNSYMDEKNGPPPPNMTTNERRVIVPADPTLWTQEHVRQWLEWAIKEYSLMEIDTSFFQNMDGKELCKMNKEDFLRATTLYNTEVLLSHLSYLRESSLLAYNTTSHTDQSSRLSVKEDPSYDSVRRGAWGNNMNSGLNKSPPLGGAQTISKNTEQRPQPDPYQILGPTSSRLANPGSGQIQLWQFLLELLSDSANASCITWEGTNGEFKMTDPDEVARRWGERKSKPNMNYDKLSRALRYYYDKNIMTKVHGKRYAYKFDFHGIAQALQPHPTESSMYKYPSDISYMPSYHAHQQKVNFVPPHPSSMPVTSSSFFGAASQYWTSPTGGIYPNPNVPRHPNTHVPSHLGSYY
# Summary of the method: (§1)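 Pools of DNA-barcoded human transcription factors, expressed in yeast as GST fusions on glutathione beads and combined with a tag-only sample, were incubated with 200 nmole of a 16-mer random double-stranded DNA library. Incubation took 30 min at room temperature in Tris/NaCl/DTT/glycerol buffer and was followed by washing, 0.1% formaldehyde crosslinking, proximity ligation (BsaI/T4 ligase, 1 h, 37 °C), PCR amplification and sequencing on an Illumina NextSeq500. Binding signal is the ratio of a hexamer's read frequency for a factor to its frequency for the tag-only sample.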
# [2] = target: T2, ELK1 (Homo sapiens, UniProt P19419 1-428); settings: protein: recombinant; tags: N-terminal GST; dsDNA, one strand shown
# T2 sequence: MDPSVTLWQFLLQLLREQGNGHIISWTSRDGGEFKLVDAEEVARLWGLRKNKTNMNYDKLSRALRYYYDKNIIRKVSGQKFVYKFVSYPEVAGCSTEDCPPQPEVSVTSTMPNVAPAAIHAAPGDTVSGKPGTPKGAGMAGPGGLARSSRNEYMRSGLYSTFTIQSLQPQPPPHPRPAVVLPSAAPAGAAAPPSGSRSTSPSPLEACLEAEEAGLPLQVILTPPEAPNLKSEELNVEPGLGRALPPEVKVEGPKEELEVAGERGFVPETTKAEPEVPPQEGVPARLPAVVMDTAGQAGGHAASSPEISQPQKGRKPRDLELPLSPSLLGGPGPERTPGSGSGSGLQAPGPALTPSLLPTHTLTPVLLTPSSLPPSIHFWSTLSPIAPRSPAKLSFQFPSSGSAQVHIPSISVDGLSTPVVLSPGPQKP
# Summary of the method: as §1
# [3] = target: T3, GABPA (Homo sapiens, UniProt Q06546 1-454); settings: protein: recombinant; tags: N-terminal GST; dsDNA, one strand shown
# T3 sequence: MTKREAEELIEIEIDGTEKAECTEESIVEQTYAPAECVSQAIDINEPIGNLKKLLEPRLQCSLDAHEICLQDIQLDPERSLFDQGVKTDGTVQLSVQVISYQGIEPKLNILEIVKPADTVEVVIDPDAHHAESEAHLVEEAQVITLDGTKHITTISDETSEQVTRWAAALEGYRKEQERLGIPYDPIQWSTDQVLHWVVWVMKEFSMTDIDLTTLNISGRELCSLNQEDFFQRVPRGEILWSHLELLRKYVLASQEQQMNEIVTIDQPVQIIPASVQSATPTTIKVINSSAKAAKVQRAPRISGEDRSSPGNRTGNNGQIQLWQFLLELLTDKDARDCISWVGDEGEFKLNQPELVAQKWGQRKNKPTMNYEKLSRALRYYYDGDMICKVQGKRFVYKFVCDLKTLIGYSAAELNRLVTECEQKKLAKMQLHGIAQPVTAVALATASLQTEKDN
# Summary of the method: as §1
# [4] = target: T4, ERG (Homo sapiens, UniProt P11308 1-479); settings: protein: recombinant; tags: N-terminal GST; dsDNA, one strand shown
# T4 sequence: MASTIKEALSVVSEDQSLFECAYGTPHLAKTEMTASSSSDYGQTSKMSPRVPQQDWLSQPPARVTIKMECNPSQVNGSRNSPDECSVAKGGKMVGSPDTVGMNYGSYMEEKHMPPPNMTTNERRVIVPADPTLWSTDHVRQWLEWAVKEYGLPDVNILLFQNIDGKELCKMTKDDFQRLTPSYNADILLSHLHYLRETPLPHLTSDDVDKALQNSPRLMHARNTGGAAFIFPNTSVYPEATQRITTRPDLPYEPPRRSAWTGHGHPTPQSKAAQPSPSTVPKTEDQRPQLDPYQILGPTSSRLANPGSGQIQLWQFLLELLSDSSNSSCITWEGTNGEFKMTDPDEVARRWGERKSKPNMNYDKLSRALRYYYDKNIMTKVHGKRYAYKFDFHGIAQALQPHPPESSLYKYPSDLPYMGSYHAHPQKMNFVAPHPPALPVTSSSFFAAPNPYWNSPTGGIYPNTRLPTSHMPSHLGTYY
# Summary of the method: as §1
# [5] = target: ELF1 (Homo sapiens, UniProt P32519 1-619); settings: protein: recombinant; tags: N-terminal GST; dsDNA, one strand shown
# Summary of the method: as §1
# [6] = target: T5, EHF (Homo sapiens, UniProt Q9NZC4 1-300); settings: protein: recombinant; tags: N-terminal GST; dsDNA, one strand shown
# T5 sequence: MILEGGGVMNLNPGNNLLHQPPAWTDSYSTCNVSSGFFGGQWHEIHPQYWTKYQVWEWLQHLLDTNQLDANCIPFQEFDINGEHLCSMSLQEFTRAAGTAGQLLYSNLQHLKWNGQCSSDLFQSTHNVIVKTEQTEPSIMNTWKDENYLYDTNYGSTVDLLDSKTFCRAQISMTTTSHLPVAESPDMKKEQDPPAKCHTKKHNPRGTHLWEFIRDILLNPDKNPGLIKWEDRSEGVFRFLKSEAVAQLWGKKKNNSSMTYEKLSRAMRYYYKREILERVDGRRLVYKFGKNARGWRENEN
# Summary of the method: as §1
# [7] = target: SPI1 (Homo sapiens, UniProt P17947 1-270); settings: protein: recombinant; tags: N-terminal GST; dsDNA, one strand shown
# Summary of the method: as §1
# [8] = target: SPIB (Homo sapiens, UniProt Q01892 1-262); settings: protein: recombinant; tags: N-terminal GST; dsDNA, one strand shown
# Summary of the method: as §1
# [9] = target: T6, ELK3 (Homo sapiens, UniProt P41970 1-407); settings: protein: recombinant; tags: N-terminal GST; dsDNA, one strand shown
# T6 sequence: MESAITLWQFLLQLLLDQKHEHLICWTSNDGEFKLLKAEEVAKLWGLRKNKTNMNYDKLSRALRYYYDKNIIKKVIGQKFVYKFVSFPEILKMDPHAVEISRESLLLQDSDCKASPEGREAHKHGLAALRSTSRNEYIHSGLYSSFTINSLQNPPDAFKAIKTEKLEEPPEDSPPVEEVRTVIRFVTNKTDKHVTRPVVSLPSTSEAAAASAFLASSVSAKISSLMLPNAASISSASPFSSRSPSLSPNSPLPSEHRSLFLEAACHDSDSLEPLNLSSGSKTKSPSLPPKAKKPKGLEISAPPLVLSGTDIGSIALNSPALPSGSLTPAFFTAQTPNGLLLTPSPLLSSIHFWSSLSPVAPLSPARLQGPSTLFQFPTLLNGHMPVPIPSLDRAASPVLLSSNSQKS
# Summary of the method: as §1
# [10] = target: T7, FEV (Homo sapiens, UniProt Q99581 1-238); settings: protein: recombinant; tags: N-terminal GST; dsDNA, one strand shown
# T7 sequence: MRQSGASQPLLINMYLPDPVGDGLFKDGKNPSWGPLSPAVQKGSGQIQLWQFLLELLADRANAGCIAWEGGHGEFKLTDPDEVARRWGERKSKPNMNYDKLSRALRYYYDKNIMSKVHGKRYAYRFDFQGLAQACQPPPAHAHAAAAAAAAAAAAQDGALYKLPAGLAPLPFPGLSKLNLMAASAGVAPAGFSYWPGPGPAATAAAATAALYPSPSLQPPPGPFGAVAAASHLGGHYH
# Summary of the method: as §1
# [11] = target: ETV5 (Homo sapiens, UniProt P41161 1-510); settings: protein: recombinant; tags: N-terminal GST; dsDNA, one strand shown
# Summary of the method: as §1
# [12] = target: HSF1 (Homo sapiens, UniProt Q00613 1-529); settings: protein: recombinant; tags: N-terminal GST; chain copies: 3; dsDNA, one strand shown
# Summary of the method: as §1
# [13] = target: T8, SPIC (Homo sapiens, UniProt Q8N5J4 1-248); settings: protein: recombinant; tags: N-terminal GST; dsDNA, one strand shown
# T8 sequence: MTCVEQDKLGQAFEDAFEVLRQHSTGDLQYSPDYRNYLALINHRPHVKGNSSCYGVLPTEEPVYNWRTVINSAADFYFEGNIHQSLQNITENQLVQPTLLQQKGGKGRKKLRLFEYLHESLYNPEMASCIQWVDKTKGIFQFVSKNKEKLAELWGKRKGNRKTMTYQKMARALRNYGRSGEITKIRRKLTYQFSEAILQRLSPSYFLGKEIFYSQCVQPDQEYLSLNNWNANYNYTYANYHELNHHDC
# Summary of the method: as §1
# [14] = target: ELF4 (Homo sapiens, UniProt Q99607 1-663); settings: protein: recombinant; tags: N-terminal GST; dsDNA, one strand shown
# Summary of the method: as §1
# [15] = target: T9, ELK4 (Homo sapiens, UniProt P28324-2 1-405); settings: protein: recombinant; tags: N-terminal GST; dsDNA, one strand shown
# T9 sequence: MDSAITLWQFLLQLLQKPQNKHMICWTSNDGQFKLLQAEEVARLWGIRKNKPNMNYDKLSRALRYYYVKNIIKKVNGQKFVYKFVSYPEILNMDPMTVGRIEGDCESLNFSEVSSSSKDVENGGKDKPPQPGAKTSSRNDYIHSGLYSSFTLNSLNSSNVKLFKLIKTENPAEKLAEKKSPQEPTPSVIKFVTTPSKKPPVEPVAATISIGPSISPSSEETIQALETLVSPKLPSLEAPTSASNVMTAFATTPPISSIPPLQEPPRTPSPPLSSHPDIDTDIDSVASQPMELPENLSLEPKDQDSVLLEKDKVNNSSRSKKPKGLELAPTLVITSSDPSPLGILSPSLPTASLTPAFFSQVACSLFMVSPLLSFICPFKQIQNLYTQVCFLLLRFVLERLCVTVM
# Summary of the method: as §1
# [16] = target: T10, ETV2 (Homo sapiens, UniProt O00321 1-342); settings: protein: recombinant; tags: N-terminal GST; dsDNA, one strand shown
# T10 sequence: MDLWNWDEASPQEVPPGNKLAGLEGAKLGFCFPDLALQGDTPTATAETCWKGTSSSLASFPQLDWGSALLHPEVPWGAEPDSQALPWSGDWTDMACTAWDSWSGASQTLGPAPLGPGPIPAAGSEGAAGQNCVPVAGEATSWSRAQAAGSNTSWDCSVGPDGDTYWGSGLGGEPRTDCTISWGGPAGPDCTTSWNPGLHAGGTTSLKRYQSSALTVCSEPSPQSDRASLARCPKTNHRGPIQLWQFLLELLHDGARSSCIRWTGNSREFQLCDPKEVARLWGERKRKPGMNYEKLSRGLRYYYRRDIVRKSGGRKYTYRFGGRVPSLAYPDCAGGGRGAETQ
# Summary of the method: as §1
# [17] = target: T11, ELF3 (Homo sapiens, UniProt P78545 1-371); settings: protein: recombinant; tags: N-terminal GST; dsDNA, one strand shown
# T11 sequence: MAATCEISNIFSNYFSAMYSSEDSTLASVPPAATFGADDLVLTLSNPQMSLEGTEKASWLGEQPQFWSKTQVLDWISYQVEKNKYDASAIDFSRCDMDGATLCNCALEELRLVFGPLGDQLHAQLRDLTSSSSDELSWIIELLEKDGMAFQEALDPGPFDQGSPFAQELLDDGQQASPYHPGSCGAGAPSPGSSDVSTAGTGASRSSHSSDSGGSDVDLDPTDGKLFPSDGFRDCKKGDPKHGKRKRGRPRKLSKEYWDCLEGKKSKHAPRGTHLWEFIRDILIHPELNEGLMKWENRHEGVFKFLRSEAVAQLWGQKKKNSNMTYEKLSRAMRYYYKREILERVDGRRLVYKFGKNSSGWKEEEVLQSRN
# Summary of the method: as §1
# [18] = target: CRX (Homo sapiens, UniProt O43186 1-299); settings: protein: recombinant; tags: N-terminal GST; dsDNA, one strand shown
# Summary of the method: as §1
# [19] = target: ETV1 (Homo sapiens, UniProt P50549 1-477); settings: protein: recombinant; tags: N-terminal GST; dsDNA, one strand shown
# Summary of the method: as §1
# Sequence of ELF1 (P32519 whole entry): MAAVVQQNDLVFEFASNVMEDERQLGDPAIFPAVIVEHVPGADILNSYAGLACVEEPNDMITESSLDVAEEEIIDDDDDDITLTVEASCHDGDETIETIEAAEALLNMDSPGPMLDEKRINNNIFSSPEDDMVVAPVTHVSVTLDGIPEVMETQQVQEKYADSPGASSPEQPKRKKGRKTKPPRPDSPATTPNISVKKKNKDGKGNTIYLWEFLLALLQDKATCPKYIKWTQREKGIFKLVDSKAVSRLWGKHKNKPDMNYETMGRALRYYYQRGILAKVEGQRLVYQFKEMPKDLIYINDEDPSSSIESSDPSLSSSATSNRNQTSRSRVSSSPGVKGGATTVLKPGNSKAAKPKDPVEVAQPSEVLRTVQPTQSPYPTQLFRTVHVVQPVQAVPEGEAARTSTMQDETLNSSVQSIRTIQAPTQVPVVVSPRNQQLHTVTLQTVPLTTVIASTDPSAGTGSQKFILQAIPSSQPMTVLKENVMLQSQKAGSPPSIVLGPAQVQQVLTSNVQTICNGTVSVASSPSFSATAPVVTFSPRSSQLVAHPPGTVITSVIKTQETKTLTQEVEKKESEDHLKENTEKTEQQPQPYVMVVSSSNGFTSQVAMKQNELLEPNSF
# Sequence of HSF1 (Q00613 whole entry): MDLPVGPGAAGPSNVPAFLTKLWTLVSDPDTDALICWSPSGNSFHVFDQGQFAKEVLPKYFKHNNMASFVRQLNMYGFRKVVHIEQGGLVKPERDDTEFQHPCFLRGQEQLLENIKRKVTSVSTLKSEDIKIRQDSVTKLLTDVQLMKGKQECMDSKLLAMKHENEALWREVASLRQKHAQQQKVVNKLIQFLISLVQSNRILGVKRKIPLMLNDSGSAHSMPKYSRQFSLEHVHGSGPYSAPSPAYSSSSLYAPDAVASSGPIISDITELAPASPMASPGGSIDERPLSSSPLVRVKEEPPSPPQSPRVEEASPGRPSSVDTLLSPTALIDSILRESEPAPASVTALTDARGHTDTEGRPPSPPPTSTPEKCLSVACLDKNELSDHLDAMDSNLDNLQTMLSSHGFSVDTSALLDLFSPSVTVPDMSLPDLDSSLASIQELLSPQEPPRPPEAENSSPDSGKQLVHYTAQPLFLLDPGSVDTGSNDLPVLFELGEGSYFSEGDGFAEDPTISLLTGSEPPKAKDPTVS
# Sequence of CRX (O43186 whole entry): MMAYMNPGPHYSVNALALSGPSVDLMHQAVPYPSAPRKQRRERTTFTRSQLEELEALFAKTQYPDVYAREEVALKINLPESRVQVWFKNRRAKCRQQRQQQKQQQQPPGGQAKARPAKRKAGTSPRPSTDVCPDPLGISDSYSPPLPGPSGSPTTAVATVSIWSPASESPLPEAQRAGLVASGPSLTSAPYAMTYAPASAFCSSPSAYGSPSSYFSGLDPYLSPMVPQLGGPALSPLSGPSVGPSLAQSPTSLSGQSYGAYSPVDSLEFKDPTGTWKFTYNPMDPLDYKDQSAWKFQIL
# Sequence of ETV5 (P41161 whole entry): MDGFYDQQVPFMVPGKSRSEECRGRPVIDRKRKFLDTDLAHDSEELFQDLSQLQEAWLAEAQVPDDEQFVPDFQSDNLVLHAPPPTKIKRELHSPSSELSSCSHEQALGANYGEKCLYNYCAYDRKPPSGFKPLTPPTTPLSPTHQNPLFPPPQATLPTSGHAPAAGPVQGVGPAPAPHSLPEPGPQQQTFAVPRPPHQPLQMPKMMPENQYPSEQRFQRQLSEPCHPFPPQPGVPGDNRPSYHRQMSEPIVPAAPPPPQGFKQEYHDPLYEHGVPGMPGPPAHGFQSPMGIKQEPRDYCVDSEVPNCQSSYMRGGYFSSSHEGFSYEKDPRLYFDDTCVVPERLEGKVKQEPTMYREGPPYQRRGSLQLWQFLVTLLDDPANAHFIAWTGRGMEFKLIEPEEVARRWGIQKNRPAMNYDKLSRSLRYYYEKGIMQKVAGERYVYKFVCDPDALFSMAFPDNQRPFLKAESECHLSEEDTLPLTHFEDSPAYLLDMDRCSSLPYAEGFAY
# Sequence of ETV1 (P50549 whole entry): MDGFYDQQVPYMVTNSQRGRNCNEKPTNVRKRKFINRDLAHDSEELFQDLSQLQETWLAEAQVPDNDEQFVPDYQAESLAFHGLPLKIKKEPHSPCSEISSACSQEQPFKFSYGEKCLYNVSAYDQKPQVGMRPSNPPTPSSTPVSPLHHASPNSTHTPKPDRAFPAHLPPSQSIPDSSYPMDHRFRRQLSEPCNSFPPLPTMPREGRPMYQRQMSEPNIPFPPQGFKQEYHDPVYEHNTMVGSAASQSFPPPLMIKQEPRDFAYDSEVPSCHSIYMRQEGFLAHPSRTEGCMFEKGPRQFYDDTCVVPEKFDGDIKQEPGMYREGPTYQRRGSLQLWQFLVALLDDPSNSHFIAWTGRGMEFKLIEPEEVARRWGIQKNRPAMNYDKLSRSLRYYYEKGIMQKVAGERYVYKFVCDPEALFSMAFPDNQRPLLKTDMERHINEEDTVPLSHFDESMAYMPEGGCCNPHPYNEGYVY
# Sequence of SPIB (Q01892 whole entry): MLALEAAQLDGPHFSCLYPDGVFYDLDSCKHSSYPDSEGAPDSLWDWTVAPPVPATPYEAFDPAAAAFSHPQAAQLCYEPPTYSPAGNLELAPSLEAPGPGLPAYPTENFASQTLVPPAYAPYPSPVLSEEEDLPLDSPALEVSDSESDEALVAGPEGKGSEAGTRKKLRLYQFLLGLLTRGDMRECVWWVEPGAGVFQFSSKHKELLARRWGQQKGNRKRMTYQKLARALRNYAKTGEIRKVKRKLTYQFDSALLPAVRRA
# Sequence of ELF4 (Q99607 whole entry): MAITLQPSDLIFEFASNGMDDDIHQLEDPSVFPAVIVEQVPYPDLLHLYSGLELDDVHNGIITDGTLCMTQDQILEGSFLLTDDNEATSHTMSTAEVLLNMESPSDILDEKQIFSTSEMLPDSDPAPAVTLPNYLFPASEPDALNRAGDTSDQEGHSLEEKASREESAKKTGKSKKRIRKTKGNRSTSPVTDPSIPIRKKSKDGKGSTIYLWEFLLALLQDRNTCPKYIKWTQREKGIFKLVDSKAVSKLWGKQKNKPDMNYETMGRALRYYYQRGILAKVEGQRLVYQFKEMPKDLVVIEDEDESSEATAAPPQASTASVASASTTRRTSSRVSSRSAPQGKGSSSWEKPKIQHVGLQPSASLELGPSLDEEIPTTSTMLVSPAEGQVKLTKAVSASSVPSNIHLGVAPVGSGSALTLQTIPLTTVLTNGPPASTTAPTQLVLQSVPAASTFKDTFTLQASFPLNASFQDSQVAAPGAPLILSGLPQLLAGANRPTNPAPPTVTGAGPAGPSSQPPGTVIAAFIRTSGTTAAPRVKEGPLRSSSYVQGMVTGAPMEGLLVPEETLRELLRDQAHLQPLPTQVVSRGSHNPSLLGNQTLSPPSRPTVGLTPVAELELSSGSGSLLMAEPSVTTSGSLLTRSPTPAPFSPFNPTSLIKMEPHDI
sequence,measurement,setting,value
TACGTT,binding signal,[1],"1.29 fold enrichment (6-mer frequency, TF over GST control)"
same,binding signal,[2],"1.26 fold enrichment (6-mer frequency, TF over GST control)"
same,binding signal,[3],"1.4 fold enrichment (6-mer frequency, TF over GST control)"
same,binding signal,[4],"1.31 fold enrichment (6-mer frequency, TF over GST control)"
same,binding signal,[5],"1.29 fold enrichment (6-mer frequency, TF over GST control)"
same,binding signal,[6],"1.24 fold enrichment (6-mer frequency, TF over GST control)"
same,binding signal,[7],"1.25 fold enrichment (6-mer frequency, TF over GST control)"
same,binding signal,[8],"1.33 fold enrichment (6-mer frequency, TF over GST control)"
same,binding signal,[9],"1.35 fold enrichment (6-mer frequency, TF over GST control)"
same,binding signal,[10],"1.35 fold enrichment (6-mer frequency, TF over GST control)"
same,binding signal,[11],"1.33 fold enrichment (6-mer frequency, TF over GST control)"
same,binding signal,[12],"1.24 fold enrichment (6-mer frequency, TF over GST control)"
same,binding signal,[13],"1.47 fold enrichment (6-mer frequency, TF over GST control)"
same,binding signal,[14],"1.23 fold enrichment (6-mer frequency, TF over GST control)"
same,binding signal,[15],"1.29 fold enrichment (6-mer frequency, TF over GST control)"
same,binding signal,[16],"1.27 fold enrichment (6-mer frequency, TF over GST control)"
same,binding signal,[17],"1.12 fold enrichment (6-mer frequency, TF over GST control)"
same,binding signal,[18],"1.34 fold enrichment (6-mer frequency, TF over GST control)"
same,binding signal,[19],"1.29 fold enrichment (6-mer frequency, TF over GST control)"
